Source: PubChem BioAssay AID1159580 (chemical genetic matrix, 2015)
In all, about 5,500 compounds went through this assay and about 2,000 (36%) were called active. About 18% were inconclusive and are not listed. No stated cut-off is given here; in the data, active means normalized growth mostly below about 0.91 (no sharp cut-off); inconclusive means no clear call, values can overlap the other calls; inactive means mostly above about 0.92. This is one part of the list.

Experiment: chemical genetic growth profiling, strain panel (AID 1159580);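 further: tested at 20 µM; growth read once vehicle control cultures reached saturation at 30 °C; 1 = growth at the plate median or of vehicle wells; lower values mean less growth of the strain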
Conditions: growth OD

Measured: normalized growth

C=C1[C@H]2CC[C@@]3(C)[C@H](c4ccoc4)OC(=O)C[C@]13O[C@H]1C[C@H](O)C(C)(C)[C@H](CC(=O)OC)[C@]12C
inactive: S. cerevisiae deletion strains, locus YJR066W, strain TOR1, hits give low values 0.936 | S. cerevisiae deletion strains, locus YJR075W, strain HOC1, hits give low values 0.994 | S. cerevisiae deletion strains, locus YKL009W, strain mrt4, hits give low values 0.997 | S. cerevisiae deletion strains, locus YKL068W, hits give low values 1.02 | S. cerevisiae deletion strains, locus YKL085W, strain MDH1 (second series), hits give low values 1 | S. cerevisiae deletion strains, locus YKL085W, strain MDH1, hits give low values 1 | S. cerevisiae deletion strains, locus YKL160W, strain elf1, hits give low values 0.998 | S. cerevisiae deletion strains, locus YKR001C, strain vps1, hits give low values 1.01 | S. cerevisiae deletion strains, locus YKR026C, strain gcn3, hits give low values 1.02 | S. cerevisiae deletion strains, locus YKR091W, strain srl3, hits give low values 1.02 | S. cerevisiae deletion strains, locus YLL001W, strain dnm1, hits give low values 1.01 | S. cerevisiae deletion strains, locus YLL026W, hits give low values 1.01 | S. cerevisiae deletion strains, locus YLL041C, strain sdh2, hits give low values 1.01 | S. cerevisiae deletion strains, locus YLR027C, strain aat2, hits give low values 1.01 | S. cerevisiae deletion strains, locus YLR039C, strain RIC1, hits give low values 0.969 | S. cerevisiae deletion strains, locus YLR058C, strain SHM2, hits give low values 1.01 | S. cerevisiae deletion strains, locus YLR102C, strain apc9, hits give low values 1.01 | S. cerevisiae deletion strains, locus YLR113W, strain HOG1, hits give low values 1.04 | S. cerevisiae deletion strains, locus YLR221C, strain rsa3, hits give low values 1.03 | S. cerevisiae deletion strains, locus YLR258W, strain gsy2, hits give low values 1 | S. cerevisiae deletion strains, locus YLR262C, strain YPT6 (second series), hits give low values 0.994 | S. cerevisiae deletion strains, locus YLR262C, strain YPT6, hits give low values 0.938 | S. cerevisiae deletion strains, locus YLR268W, strain sec22, hits give low values 1.01 | S. cerevisiae deletion strains, locus YLR320W, strain mms22, hits give low values 1.03 | S. cerevisiae deletion strains, locus YLR342W, strain FKS1, hits give low values 1.02 | S. cerevisiae deletion strains, locus YLR357W, strain rsc2, hits give low values 1.03 | S. cerevisiae deletion strains, locus YLR370C, strain arc18, hits give low values 1 | S. cerevisiae deletion strains, locus YLR371W, strain rom2, hits give low values 1.02 | S. cerevisiae deletion strains, locus YLR384C, strain iki3, hits give low values 1.01 | S. cerevisiae deletion strains, locus YLR418C, strain cdc73, hits give low values 0.997 | S. cerevisiae deletion strains, locus YML016C, strain PPZ1, hits give low values 1 | S. cerevisiae deletion strains, locus YML032C, strain rad52, hits give low values 1.01 | S. cerevisiae deletion strains, locus YML120C, strain ndi1, hits give low values 0.998 | S. cerevisiae deletion strains, locus YML124C, strain tub3, hits give low values 1.02 | S. cerevisiae deletion strains, locus YMR058W, strain fet3, hits give low values 1.05 | S. cerevisiae deletion strains, locus YMR078C, strain ctf18, hits give low values 1.02 | S. cerevisiae deletion strains, locus YMR125W, strain sto1, hits give low values 1 | S. cerevisiae deletion strains, locus YMR129W, hits give low values 1.01 | S. cerevisiae deletion strains, locus YMR205C, strain PFK2, hits give low values 1.01 | S. cerevisiae deletion strains, locus YMR223W, strain ubp8, hits give low values 1.01 | S. cerevisiae deletion strains, locus YMR231W, strain pep5, hits give low values 1.01 | S. cerevisiae deletion strains, locus YMR263W, strain SAP30, hits give low values 1.01 | S. cerevisiae deletion strains, locus YMR307W, strain GAS1, hits give low values 1.03 | S. cerevisiae deletion strains, locus YNL067W, strain RPL9B, hits give low values 1 | S. cerevisiae deletion strains, locus YNL071W, strain lat1, hits give low values 1.01 | S. cerevisiae deletion strains, locus YNL153C, strain GIM3, hits give low values 1.01 | S. cerevisiae deletion strains, locus YNL183C, strain NPR1, hits give low values 0.943 | S. cerevisiae deletion strains, locus YNL209W, strain ssb2, hits give low values 1.04 | S. cerevisiae deletion strains, locus YNL233W, strain BNI4, hits give low values 0.988 | S. cerevisiae deletion strains, locus YNL248C, strain rpa49, hits give low values 1.05 | S. cerevisiae deletion strains, locus YNL250W, strain rad50, hits give low values 1.01 | S. cerevisiae deletion strains, locus YNL271C, strain bni1, hits give low values 0.995 | S. cerevisiae deletion strains, locus YNL298W, strain CLA4, hits give low values 1.02 | S. cerevisiae deletion strains, locus YNL307C, strain MCK1, hits give low values 1.02 | S. cerevisiae deletion strains, locus YNL322C, strain KRE1 (second series), hits give low values 1.02 | S. cerevisiae deletion strains, locus YNL322C, strain KRE1, hits give low values 1 | S. cerevisiae deletion strains, locus YNR049C, strain mso1, hits give low values 1.02 | S. cerevisiae deletion strains, locus YNR052C, strain pop2, hits give low values 1.02 | S. cerevisiae deletion strains, locus YOL006C, strain TOP1, hits give low values 1 | S. cerevisiae deletion strains, locus YOL012C, strain htz1 0.768 | S. cerevisiae deletion strains, locus YOL147C, strain pex11, hits give low values 1.02 | S. cerevisiae deletion strains, locus YOR001W, strain rrp6, hits give low values 1.03 | S. cerevisiae deletion strains, locus YOR061W, strain CKA2, hits give low values 1 | S. cerevisiae deletion strains, locus YOR069W, strain VPS5, hits give low values 1 | S. cerevisiae deletion strains, locus YOR070C, strain gyp1, hits give low values 1.03 | S. cerevisiae deletion strains, locus YOR080W, strain dia2, hits give low values 1.02 | S. cerevisiae deletion strains, locus YOR083W, strain WHI5, hits give low values 0.999 | S. cerevisiae deletion strains, locus YOR106W, strain vam3, hits give low values 0.998 | S. cerevisiae deletion strains, locus YOR136W, strain idh2, hits give low values 1.02 | S. cerevisiae deletion strains, locus YOR144C, strain elg1, hits give low values 1.02 | S. cerevisiae deletion strains, locus YOR184W, strain ser1, hits give low values 1.02 | S. cerevisiae deletion strains, locus YOR231W, strain MKK1, hits give low values 0.985 | S. cerevisiae deletion strains, locus YOR265W, strain rbl2, hits give low values 1 | S. cerevisiae deletion strains, locus YOR270C, strain vph1, hits give low values 1.01 | S. cerevisiae deletion strains, locus YOR290C, strain snf2, hits give low values 0.974 | S. cerevisiae deletion strains, locus YOR316C, strain cot1, hits give low values 1.02 | S. cerevisiae deletion strains, locus YPL051W, strain arl3, hits give low values 1.02 | S. cerevisiae deletion strains, locus YPL078C, strain atp4, hits give low values 0.985 | S. cerevisiae deletion strains, locus YPL106C, strain sse1, hits give low values 1 | S. cerevisiae deletion strains, locus YPL240C, strain hsp82, hits give low values 1.01 | S. cerevisiae deletion strains, locus YPL256C, strain CLN2, hits give low values 0.981 | S. cerevisiae deletion strains, locus YPR119W, strain clb2, hits give low values 1.01 | S. cerevisiae deletion strains, locus YPR141C, strain kar3, hits give low values 1.02 | S. cerevisiae deletion strains, locus YPR163C, strain tif3, hits give low values 1.01 | S. cerevisiae deletion strains, locus YPR167C, strain met16, hits give low values 1.02 | S. cerevisiae deletion strains, strain wtn01, hits give low values 1.01 | S. cerevisiae strains, strain wild type, hits give low values 1.01
